One compound from ChEMBL document CHEMBL2218924, “A broad activity screen in support of a chemogenomic map for kinase signalling research and drug discovery” (Biochem J, 2013) can be followed below.

The target in assay [1] is Tyrosine-protein kinase SYK (Homo sapiens) (UniProt P43405). Particulars: at 10 µM.
The target of assay [2] is T1, Mitogen-activated protein kinase kinase kinase 7 (Homo sapiens) (UniProt O43318).
T1 sequence (whole entry): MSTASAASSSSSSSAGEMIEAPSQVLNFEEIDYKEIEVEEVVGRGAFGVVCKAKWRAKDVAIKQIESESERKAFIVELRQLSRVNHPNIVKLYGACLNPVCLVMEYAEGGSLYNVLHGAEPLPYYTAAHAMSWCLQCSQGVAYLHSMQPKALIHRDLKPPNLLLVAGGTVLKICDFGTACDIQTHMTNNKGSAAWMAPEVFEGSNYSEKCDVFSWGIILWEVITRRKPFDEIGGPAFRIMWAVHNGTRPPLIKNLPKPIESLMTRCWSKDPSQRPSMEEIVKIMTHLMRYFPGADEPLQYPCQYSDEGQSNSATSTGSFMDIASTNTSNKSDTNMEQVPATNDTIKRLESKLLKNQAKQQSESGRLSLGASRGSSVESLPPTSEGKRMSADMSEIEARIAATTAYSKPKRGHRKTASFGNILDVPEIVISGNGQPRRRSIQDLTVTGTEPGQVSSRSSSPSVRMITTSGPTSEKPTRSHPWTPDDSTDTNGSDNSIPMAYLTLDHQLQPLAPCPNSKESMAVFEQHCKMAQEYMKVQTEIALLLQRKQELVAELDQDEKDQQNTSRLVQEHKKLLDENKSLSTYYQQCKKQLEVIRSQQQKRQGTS
Particulars: at 1 µM.

Assay [3] deals with T1, Mitogen-activated protein kinase kinase kinase 7 (Homo sapiens). Particulars: at 10 µM.
The target of assay [4] is T2, Serine/threonine-protein kinase TAO1 (Homo sapiens) (UniProt Q7L7X3).
T2 sequence (whole entry): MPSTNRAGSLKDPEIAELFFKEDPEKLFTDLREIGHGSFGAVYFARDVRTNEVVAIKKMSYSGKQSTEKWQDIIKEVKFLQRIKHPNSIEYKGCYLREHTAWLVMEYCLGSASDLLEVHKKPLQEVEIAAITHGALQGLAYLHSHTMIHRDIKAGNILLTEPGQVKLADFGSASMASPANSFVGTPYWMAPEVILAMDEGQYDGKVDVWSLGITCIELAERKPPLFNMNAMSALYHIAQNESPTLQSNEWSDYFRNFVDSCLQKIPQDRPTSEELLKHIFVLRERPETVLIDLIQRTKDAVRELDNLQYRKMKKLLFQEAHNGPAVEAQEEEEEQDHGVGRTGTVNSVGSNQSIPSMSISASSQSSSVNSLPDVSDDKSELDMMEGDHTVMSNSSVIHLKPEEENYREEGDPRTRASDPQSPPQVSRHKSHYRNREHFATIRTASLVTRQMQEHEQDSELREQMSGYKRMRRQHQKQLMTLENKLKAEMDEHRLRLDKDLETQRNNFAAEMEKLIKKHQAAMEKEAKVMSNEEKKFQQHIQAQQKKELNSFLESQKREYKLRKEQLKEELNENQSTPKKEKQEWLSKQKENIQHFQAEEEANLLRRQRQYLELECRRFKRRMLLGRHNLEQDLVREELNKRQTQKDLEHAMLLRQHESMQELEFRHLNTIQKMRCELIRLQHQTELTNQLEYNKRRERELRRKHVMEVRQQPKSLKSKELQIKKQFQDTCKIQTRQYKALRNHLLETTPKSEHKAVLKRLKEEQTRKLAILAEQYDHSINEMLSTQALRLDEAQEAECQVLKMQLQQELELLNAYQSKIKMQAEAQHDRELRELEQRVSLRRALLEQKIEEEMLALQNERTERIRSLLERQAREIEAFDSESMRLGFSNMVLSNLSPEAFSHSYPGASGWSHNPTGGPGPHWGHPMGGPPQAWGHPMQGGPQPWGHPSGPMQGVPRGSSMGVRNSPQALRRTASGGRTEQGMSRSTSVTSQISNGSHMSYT
Particulars: at 1 µM.

Assay [5] concerns the target T2, Serine/threonine-protein kinase TAO1 (Homo sapiens). Particulars: at 10 µM.
In assay [6] the target is T3, Serine/threonine-protein kinase TAO2 (Homo sapiens) (UniProt Q9UL54).
T3 sequence (whole entry): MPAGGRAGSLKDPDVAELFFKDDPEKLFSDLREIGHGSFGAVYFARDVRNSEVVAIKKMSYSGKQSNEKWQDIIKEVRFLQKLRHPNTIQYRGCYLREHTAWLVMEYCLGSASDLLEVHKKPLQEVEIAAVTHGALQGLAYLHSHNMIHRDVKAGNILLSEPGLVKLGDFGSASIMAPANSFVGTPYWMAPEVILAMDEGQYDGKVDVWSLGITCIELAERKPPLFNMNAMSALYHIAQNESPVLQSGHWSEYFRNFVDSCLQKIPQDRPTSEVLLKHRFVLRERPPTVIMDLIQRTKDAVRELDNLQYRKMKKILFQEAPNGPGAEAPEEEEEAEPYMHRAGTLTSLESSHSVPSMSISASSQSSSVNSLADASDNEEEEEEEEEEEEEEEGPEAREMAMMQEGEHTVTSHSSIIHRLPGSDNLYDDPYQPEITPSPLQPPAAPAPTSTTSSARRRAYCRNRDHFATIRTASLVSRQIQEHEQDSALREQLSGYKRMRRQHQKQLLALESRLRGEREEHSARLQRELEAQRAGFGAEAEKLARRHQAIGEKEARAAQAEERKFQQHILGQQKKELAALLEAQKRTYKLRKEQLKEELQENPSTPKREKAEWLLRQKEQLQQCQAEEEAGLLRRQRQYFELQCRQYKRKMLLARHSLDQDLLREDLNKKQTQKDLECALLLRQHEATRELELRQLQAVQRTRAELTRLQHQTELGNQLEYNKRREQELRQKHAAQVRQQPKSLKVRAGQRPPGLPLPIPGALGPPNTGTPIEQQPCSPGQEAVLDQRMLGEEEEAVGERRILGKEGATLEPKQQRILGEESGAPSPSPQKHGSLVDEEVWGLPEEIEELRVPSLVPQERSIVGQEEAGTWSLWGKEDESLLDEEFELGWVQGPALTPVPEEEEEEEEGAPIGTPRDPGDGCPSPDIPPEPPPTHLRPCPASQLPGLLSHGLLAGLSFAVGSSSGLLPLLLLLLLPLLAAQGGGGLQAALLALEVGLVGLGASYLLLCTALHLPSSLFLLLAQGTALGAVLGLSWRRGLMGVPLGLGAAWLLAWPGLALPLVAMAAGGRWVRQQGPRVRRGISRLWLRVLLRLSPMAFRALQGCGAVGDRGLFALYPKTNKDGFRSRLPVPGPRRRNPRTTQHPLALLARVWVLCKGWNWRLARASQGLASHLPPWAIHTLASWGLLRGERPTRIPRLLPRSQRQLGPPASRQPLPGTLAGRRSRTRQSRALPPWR
Particulars: at 1 µM.

The target in assay [7] is T3, Serine/threonine-protein kinase TAO2 (Homo sapiens). Particulars: at 10 µM.
Assay [8] addresses T4, Serine/threonine-protein kinase TAO3 (Homo sapiens) (UniProt Q9H2K8).
T4 sequence (whole entry): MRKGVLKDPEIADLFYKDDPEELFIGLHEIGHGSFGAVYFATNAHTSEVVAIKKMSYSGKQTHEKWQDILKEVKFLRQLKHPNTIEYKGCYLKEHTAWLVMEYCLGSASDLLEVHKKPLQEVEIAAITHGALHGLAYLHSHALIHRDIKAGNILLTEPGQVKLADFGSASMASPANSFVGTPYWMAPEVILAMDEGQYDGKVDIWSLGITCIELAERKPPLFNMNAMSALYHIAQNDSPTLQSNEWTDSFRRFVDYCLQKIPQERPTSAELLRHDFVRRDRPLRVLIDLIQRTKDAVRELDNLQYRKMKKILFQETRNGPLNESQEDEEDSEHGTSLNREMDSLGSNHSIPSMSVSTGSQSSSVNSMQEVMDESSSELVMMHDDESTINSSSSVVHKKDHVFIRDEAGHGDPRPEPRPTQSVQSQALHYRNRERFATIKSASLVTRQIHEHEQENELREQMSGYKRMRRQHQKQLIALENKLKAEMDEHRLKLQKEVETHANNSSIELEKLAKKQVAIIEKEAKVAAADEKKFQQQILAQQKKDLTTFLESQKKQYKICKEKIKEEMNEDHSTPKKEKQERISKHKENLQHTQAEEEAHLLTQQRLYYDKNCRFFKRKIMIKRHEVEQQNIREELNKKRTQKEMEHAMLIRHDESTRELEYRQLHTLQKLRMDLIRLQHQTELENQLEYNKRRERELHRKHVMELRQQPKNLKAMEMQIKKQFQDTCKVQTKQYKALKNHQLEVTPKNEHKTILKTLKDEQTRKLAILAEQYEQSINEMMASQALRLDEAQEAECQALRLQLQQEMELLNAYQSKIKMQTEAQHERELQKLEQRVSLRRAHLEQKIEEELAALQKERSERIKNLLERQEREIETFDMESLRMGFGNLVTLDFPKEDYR
Particulars: at 1 µM.

Assay [9] has as its target T4, Serine/threonine-protein kinase TAO3 (Homo sapiens). Particulars: at 10 µM.
Assay [10] deals with T5, Serine/threonine-protein kinase TBK1 (Homo sapiens) (UniProt Q9UHD2).
T5 sequence (whole entry): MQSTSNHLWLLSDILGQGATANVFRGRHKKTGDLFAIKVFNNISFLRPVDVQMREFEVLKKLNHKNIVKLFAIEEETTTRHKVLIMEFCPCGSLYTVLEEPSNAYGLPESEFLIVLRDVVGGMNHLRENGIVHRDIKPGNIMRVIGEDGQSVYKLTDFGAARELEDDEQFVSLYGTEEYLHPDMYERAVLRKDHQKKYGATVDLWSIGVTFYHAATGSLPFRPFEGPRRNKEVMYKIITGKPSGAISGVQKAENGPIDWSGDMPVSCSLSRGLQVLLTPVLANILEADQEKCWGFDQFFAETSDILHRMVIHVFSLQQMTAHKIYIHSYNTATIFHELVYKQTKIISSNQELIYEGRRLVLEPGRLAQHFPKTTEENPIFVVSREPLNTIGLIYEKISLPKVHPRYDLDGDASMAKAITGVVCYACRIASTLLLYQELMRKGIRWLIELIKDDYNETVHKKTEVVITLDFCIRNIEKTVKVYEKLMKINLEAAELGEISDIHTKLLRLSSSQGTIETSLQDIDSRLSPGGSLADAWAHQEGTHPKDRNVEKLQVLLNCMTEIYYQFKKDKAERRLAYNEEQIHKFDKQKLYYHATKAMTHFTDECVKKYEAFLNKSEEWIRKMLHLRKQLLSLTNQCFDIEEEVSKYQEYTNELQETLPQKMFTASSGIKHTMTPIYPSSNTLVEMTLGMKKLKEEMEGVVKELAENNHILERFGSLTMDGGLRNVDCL
Particulars: at 1 µM.

For the compound `O=C1NC(=O)/C(=C/c2ccc3c(c2)OC(F)(F)O3)S1`, the residual activity in assay [1] came to 73%; in assay [2], 96%; in assay [3] it was 88%; in [4] it was 100%; in assay [5], 74%; in [6], 113%. Moreover, the residual activity in [7] was 105%; in assay [8], 103%; in [9] it was 66%; in assay [10] it was 80%.
